The panel holds about 83,000 compounds, 20% with a hit somewhere; the sample as a whole holds those more often.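 Method: cells in 96-well plates; compound added at one concentration; 48 h incubation; percent growth measured; values under 10 scored active.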 Values without a mark were called inactive. Activity calls are given as the source filed them.
Assays:
Assay in all cases: NCI-60 one-dose screen, 48 h (100 = growth as untreated, 0 = no growth, -100 = all killed)
Conditions in all cases: 10 µM unless noted
DU-145 prostate = test system: DU-145 prostate
K-562 leukemia = test system: K-562 leukemia
MALME-3M melanoma = test system: MALME-3M melanoma
MDA-MB-231 breast = test system: MDA-MB-231 breast
RXF 393 renal = test system: RXF 393 renal
SF-268 CNS = test system: SF-268 CNS
SF-539 CNS = test system: SF-539 CNS
UACC-257 melanoma = test system: UACC-257 melanoma
M14 melanoma = test system: M14 melanoma
HCT-15 colon = test system: HCT-15 colon
HT29 colon = test system: HT29 colon
SNB-75 CNS = test system: SNB-75 CNS
SNB-19 CNS = test system: SNB-19 CNS
U251 CNS = test system: U251 CNS
PC-3 prostate = test system: PC-3 prostate
SK-MEL-5 melanoma = test system: SK-MEL-5 melanoma
UACC-62 melanoma = test system: UACC-62 melanoma
LOX IMVI melanoma = test system: LOX IMVI melanoma
SK-MEL-28 melanoma = test system: SK-MEL-28 melanoma

Row | Compound | growth (DU-145 prostate) | growth (K-562 leukemia) | growth (MALME-3M melanoma) | growth (MDA-MB-231 breast) | growth (RXF 393 renal) | growth (SF-268 CNS) | growth (SF-539 CNS) | growth (UACC-257 melanoma) | growth (M14 melanoma) | growth (HCT-15 colon) | growth (HT29 colon) | growth (SNB-75 CNS) | growth (SNB-19 CNS) | growth (U251 CNS) | growth (PC-3 prostate) | growth (SK-MEL-5 melanoma) | growth (UACC-62 melanoma) | growth (LOX IMVI melanoma) | growth (SK-MEL-28 melanoma)
1 | C=C(CN1CC=CCC1)[C@@H]1CC[C@]2(C(=O)OC)CC[C@]3(C)[C@H](CC[C@@H]4[C@@]5(C)CC[C@H](OC(C)=O)C(C)(C)[C@@H]5CC[C@]43C)[C@@H]12 | 107% | 57.9% | 92.9% | 99.2% | 101% | 92.5% | 93.3% | 91.9% | 86.1% | 105% | 75.3% | 88.4% | 86% | 83.2% | 61.4% | 90.3% | 80.7% | 99.7% | 94.9%
2 | CCN(CC)CCCC(C)N/C(c1cccc(OC)c1)=c1\c(=O)[nH]n(-c2c3ccccc3nc3ccccc23)c(=O)\c1=C(/NC(C)CCCN(CC)CC)c1cccc(OC)c1 (centres undefined) | -13.5% (active) | -22.1% (active) | -93.9% (active) | -51.9% (active) | -78.3% (active) | -48.8% (active) | -91.5% (active) | -95.5% (active) | -80% (active) | 2.74% (active) | -68% (active) | -22.5% (active) | 13% | -73% (active) | -57.7% (active) | -98.9% (active) | -77.9% (active) | -66.1% (active) | -96% (active)
3 | CCOC(=O)Nc1ccc2nc(-c3cscn3)[nH]c2c1 | 72.9% | 19.1% | 22% | 59.9% | 39.2% | 66.5% | 62.9% | 66.6% | 16.1% | 37.8% | 14.8% | 33.1% | 63.2% | 35% | 82.2% | 31.9% | 45.4% | 46.6% | 53.4%
4 | Cn1nc(C(F)(F)F)cc1-c1cc(Cl)c(OCc2ccc(Cl)cc2)c(-c2ccc(Cl)c(C(F)(F)F)c2)c1O | 11.5% | 8.16% (active) | -26.5% (active) | -21.8% (active) | -17.6% (active) | 2.82% (active) | -12.5% (active) | 1.55% (active) | -13.5% (active) | 6.63% (active) | 5.38% (active) | -8.74% (active) | 17.4% | 8.94% (active) | 7.86% (active) | -53.3% (active) | 4.43% (active) | 12.4% | 13.7%
5 | Cc1ccc(CSCc2ccc(C(=O)NC3CC3)o2)cc1 | 80.5% | 40% | 96.4% | 35.3% | 92.7% | 83.2% | 79.8% | 93.5% | 57.3% | 37.7% | 27.9% | 86% | 98.8% | 56.4% | 74.2% | 57.3% | 50.5% | 58.2% | 100%
6 | COc1ccc(-c2nnc(SCC(=O)Nc3ccc(C(=O)/C=C/c4ccc(Cl)cc4)cc3)n2-c2ccccc2)cc1 | 101% | 96.7% | 112% | 79.6% | 106% | 91% | 101% | 115% | 85.9% | 94.7% | 99.2% | 86.5% | 99.6% | 85.8% | 87.9% | 92.1% | 83.7% | 103% | 101%
7 | COc1ccc(C(=O)c2c(N)nc3n2CCCC3)cc1OC | 107% | 90.6% | 99.9% | 115% | 111% | 106% | 102% | 100% | 103% | 98.4% | 94.7% | 85.1% | 110% | 98.5% | 101% | 100% | 109% | 97% | 108%
8 | CCCC(CCC)NCC(O)c1cc(-c2ccc(C(F)(F)F)cc2)nc(C(F)(F)F)c1 (centres undefined) | -26.2% (active) | -51.1% (active) | -63.7% (active) | -66.9% (active) | -97% (active) | -40.5% (active) | -72.2% (active) | -76.9% (active) | -74.8% (active) | -62.4% (active) | -74% (active) | -3.88% (active) | 8.92% (active) | -96.6% (active) | -47.3% (active) | -94% (active) | -68.1% (active) | -64.2% (active) | -41.9% (active)
9 | CCCCCCCCCCCCCC[N+](C)(C)CCCCCCCCCCCCCC | 97.9% | 30.5% | 50.1% | 78.9% | 2.29% (active) | 70.8% | 77.2% | 82.5% | 75.4% | 75.1% | 30.5% | 62.9% | 70.4% | 44.7% | 12.6% | 69.4% | 42.6% | 51.8% | 89.3%
10 | Oc1ccc(Cl)cc1-c1cc(-c2ccccc2Cl)[nH]n1 | 73.3% | 37.8% | 71.1% | 21.7% | 84.2% | 49.6% | 83.4% | 81.8% | 84.9% | 29.2% | 92.2% | 44.2% | 88% | 67% | 44.1% | 68.7% | 59.5% | 51.7% | 89.7%
11 | Nc1n[nH]c2ccc([C@@H]3Nc4c(F)cc5[nH]ncc5c4[C@H]4C5CCC(C5)[C@@H]34)cc12 (some centres undefined) | 3.59% (active) | 13.9% | 32.7% | 4.87% (active) | -0.647% (active) | 36.1% | -39% (active) | 62.1% | 9.46% (active) | 19.8% | 11.7% | 7.8% (active) | 27.9% | 14.3% | 22.8% | 4.3% (active) | 38.1% | 20.3% | 49.2%
12 | O=C(c1ccc(C(F)(F)F)c(Cl)c1)N(Cc1ccc(Cl)cc1)c1ccc(-c2cc(C(F)(F)F)[nH]n2)c(O)c1 | 12.8% | 7.36% (active) | 1.34% (active) | -35.7% (active) | -9.88% (active) | 7.06% (active) | 2.09% (active) | 10.3% | 10.9% | 7.04% (active) | 5.34% (active) | 10.3% | 26.2% | 4.18% (active) | 11.2% | -42.9% (active) | 14.5% | 4.7% (active) | 30.8%
13 | COc1ccc(-n2nc(C(=O)NCC(=O)Nc3nc4cc(OC)ccc4s3)c3ccccc3c2=O)cc1 | -28.9% (active) | 73.9% | -13.8% (active) | -13.6% (active) | -38.1% (active) | -13.6% (active) | -93% (active) | -4.82% (active) | 44.3% | 64.7% | -24.4% (active) | -65.9% (active) | 0.597% (active) | -39.8% (active) | 3.92% (active) | 48.9% | 31.2% | -32.4% (active) | 21.1%
14 | COc1ccc(-c2nc3ccc(Cc4ccc5nc(-c6ccc(OC)cc6)[nH]c5c4)cc3[nH]2)cc1 | 64.6% | 13.4% | -13.1% (active) | 17.3% | 93.9% | 6.83% (active) | 56.6% | -20% (active) | 40.1% | 77.1% | 44.2% | 92.9% | 49% | 16.9% | 43.3% | 13.5% | 38.2% | 15.7% | 82.3%
15 | COc1cc(NC(C)CCCN)c2ncccc2c1Sc1ccc(Cl)cc1 (centres undefined) | 76.3% | -33.2% (active) | 82.4% | 36% | 57.9% | 70.5% | 75.9% | 65.1% | 27.5% | 39.3% | -46.4% (active) | 48.7% | 78.3% | 39.3% | 47.1% | 67.3% | 81.2% | -62.4% (active) | 93.3%
16 | O=C1c2ccccc2C2N1CCC1CCc3ccccc3N12 (centres undefined) | 117% | 89.4% | 88.9% | 92.7% | 106% | 111% | 88.9% | 102% | 97.1% | 94.5% | 100% | 94.3% | 96.2% | 89.7% | 76.3% | 98% | 82.2% | 100% | 109%

— PubChem BioAssay (NCI)
